# From ChEMBL document CHEMBL1961873, “Compounds: GSK PKIS; Assays: Nanosyn kinase panel” (2012)
# How the values were obtained:
# [1] = target: Mitogen-activated protein kinase 3 (Homo sapiens) (UniProt P27361); settings: at 1 µM;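 also: values are mean percent inhibition of MAPK3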
# [2] = target: SRSF protein kinase 3 (Homo sapiens) (UniProt Q9UPE1); settings: at 0.1 µM
# [3] = target: SRSF protein kinase 3 (Homo sapiens) (UniProt Q9UPE1); settings: at 1 µM
# [4] = target: Mitogen-activated protein kinase 14 (Homo sapiens) (UniProt Q16539); settings: at 0.1 µM
# Chain of Mitogen-activated protein kinase 14 (Homo sapiens) (Q16539 whole entry): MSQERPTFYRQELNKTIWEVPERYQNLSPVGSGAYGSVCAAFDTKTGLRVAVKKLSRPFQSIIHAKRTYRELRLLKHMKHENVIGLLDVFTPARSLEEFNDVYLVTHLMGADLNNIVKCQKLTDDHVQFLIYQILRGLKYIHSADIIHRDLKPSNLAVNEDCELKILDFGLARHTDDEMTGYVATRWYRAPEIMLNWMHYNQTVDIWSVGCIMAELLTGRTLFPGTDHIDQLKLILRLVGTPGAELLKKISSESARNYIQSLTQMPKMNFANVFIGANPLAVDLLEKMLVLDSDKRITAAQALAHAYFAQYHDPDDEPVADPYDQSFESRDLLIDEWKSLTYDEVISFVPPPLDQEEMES
# [5] = target: Mitogen-activated protein kinase 14 (Homo sapiens) (UniProt Q16539); settings: at 1 µM
# [6] = target: Mitogen-activated protein kinase 11 (Homo sapiens) (UniProt Q15759); settings: at 0.1 µM
# Chain of Mitogen-activated protein kinase 11 (Homo sapiens) (Q15759 whole entry): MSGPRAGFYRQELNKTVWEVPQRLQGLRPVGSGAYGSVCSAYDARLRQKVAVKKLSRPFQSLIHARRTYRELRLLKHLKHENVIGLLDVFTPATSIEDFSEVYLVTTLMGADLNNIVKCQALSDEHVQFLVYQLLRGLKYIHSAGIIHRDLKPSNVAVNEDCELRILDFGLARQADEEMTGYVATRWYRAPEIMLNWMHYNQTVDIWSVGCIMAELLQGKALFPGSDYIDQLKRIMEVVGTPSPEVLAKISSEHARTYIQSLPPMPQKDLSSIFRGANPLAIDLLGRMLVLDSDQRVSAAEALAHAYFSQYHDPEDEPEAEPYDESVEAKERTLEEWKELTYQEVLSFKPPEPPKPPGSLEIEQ
# [7] = target: Mitogen-activated protein kinase 11 (Homo sapiens) (UniProt Q15759); settings: at 1 µM
# [8] = target: T1, Mitogen-activated protein kinase 13 (Homo sapiens) (UniProt O15264); settings: at 0.1 µM
# T1 sequence (whole entry): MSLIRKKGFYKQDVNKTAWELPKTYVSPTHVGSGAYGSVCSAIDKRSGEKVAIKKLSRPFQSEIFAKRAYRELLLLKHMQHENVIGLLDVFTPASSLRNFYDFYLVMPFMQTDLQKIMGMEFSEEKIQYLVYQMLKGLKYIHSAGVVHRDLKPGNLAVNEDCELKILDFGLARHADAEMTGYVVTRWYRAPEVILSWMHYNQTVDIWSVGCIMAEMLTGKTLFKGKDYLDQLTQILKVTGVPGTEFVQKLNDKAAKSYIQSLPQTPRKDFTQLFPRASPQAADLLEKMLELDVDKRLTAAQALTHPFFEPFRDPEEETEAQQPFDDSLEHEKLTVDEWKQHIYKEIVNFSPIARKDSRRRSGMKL
# [9] = target: T1, Mitogen-activated protein kinase 13 (Homo sapiens); settings: at 1 µM
# [10] = target: T2, Mitogen-activated protein kinase 12 (Homo sapiens) (UniProt P53778); settings: at 0.1 µM
# T2 sequence (whole entry): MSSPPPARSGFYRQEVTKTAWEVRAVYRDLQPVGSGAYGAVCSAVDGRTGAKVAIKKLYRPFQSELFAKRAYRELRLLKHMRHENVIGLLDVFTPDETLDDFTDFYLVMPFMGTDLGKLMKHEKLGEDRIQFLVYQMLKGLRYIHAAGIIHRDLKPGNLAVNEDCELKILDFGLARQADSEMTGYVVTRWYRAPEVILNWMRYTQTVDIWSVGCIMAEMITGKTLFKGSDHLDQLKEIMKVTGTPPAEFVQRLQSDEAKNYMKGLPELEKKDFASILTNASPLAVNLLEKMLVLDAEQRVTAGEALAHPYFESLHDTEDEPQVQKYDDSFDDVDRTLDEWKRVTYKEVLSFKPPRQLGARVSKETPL
# [11] = target: T2, Mitogen-activated protein kinase 12 (Homo sapiens); settings: at 1 µM
# [12] = target: SRSF protein kinase 1 (Homo sapiens) (UniProt Q96SB4); settings: at 0.1 µM
# Chain of SRSF protein kinase 1 (Homo sapiens) (Q96SB4 whole entry, canonical isoform): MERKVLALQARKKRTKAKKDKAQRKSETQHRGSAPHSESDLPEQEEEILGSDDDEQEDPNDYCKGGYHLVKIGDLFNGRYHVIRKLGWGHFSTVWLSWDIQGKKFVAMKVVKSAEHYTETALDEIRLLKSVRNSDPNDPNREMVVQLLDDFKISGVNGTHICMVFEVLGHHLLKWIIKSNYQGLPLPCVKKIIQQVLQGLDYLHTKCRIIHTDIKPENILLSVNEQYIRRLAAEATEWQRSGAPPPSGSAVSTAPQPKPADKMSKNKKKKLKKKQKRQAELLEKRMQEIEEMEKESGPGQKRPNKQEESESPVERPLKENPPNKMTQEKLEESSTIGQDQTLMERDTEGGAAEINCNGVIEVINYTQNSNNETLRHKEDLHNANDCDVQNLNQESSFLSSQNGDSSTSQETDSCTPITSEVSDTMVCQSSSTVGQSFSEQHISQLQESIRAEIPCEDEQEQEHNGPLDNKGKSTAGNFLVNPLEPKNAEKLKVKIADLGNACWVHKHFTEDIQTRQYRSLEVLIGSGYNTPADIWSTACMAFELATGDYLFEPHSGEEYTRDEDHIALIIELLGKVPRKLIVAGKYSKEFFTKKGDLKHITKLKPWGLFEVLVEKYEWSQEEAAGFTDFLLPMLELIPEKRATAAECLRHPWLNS
# [13] = target: SRSF protein kinase 1 (Homo sapiens) (UniProt Q96SB4); settings: at 1 µM
# [14] = target: Phosphatidylinositol 4,5-bisphosphate 3-kinase catalytic subunit alpha isoform (Homo sapiens) (UniProt P42336); settings: at 0.1 µM
# Chain of Phosphatidylinositol 4,5-bisphosphate 3-kinase catalytic subunit alpha isoform (Homo sapiens) (P42336 whole entry, canonical isoform): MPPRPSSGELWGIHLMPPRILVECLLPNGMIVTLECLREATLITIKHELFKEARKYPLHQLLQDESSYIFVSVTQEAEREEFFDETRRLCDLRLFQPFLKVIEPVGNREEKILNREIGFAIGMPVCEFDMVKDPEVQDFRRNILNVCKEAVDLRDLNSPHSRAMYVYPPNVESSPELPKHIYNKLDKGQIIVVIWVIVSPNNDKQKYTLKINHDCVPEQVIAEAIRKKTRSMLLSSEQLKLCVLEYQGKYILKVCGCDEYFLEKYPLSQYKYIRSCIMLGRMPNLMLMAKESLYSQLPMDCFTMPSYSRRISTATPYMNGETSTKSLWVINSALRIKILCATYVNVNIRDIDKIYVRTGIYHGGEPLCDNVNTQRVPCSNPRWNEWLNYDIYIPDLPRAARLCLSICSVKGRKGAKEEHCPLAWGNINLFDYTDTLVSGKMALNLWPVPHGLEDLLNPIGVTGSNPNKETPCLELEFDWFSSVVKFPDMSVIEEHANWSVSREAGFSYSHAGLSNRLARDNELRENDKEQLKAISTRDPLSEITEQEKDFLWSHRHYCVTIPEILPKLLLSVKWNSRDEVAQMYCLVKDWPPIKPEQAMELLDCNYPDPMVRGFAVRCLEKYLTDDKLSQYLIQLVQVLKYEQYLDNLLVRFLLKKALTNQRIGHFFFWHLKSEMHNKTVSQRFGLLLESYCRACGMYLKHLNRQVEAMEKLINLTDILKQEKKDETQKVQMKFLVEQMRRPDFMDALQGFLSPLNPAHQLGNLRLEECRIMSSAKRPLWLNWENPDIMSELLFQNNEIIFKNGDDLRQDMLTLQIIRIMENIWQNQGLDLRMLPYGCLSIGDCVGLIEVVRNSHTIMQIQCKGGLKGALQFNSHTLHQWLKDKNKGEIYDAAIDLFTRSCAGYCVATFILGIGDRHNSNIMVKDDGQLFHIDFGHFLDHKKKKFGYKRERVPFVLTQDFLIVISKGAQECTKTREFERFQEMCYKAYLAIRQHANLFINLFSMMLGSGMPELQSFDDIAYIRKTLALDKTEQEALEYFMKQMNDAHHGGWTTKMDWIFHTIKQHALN
# [15] = target: Phosphatidylinositol 4,5-bisphosphate 3-kinase catalytic subunit alpha isoform (Homo sapiens) (UniProt P42336); settings: at 1 µM
# [16] = target: T3, Phosphatidylinositol 4,5-bisphosphate 3-kinase catalytic subunit delta isoform (Homo sapiens) (UniProt O00329); settings: at 0.1 µM
# T3 sequence (whole entry): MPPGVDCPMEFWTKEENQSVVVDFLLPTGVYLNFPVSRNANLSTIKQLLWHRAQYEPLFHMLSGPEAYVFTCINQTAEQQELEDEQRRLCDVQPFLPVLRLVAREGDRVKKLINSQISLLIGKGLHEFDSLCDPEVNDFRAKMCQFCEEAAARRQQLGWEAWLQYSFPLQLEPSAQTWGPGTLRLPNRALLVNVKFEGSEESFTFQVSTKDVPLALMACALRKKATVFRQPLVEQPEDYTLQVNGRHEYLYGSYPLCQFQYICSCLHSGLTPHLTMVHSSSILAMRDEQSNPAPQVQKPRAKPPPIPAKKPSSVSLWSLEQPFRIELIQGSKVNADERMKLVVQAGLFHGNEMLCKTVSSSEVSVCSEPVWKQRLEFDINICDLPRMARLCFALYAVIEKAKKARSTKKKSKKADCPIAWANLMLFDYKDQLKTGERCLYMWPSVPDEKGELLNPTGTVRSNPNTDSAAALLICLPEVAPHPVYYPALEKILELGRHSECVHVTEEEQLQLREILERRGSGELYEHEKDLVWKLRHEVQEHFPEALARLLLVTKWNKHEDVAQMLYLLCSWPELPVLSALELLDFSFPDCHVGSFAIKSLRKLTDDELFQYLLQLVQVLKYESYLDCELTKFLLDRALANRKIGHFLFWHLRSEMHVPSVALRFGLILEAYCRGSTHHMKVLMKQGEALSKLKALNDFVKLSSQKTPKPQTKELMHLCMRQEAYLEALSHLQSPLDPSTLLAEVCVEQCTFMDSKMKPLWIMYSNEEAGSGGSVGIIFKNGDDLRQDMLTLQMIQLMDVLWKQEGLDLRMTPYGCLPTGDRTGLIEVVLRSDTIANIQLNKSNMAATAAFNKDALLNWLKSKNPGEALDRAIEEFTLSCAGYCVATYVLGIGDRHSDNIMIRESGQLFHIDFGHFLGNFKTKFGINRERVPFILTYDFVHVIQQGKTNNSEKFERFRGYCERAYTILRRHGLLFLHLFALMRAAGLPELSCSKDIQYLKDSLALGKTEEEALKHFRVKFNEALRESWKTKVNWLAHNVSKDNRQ
# [17] = target: T3, Phosphatidylinositol 4,5-bisphosphate 3-kinase catalytic subunit delta isoform (Homo sapiens); settings: at 1 µM
# [18] = target: Phosphatidylinositol 4-kinase beta (Homo sapiens) (UniProt Q9UBF8); settings: at 0.1 µM
# Chain of Phosphatidylinositol 4-kinase beta (Homo sapiens) (Q9UBF8 2-816 limits assumed): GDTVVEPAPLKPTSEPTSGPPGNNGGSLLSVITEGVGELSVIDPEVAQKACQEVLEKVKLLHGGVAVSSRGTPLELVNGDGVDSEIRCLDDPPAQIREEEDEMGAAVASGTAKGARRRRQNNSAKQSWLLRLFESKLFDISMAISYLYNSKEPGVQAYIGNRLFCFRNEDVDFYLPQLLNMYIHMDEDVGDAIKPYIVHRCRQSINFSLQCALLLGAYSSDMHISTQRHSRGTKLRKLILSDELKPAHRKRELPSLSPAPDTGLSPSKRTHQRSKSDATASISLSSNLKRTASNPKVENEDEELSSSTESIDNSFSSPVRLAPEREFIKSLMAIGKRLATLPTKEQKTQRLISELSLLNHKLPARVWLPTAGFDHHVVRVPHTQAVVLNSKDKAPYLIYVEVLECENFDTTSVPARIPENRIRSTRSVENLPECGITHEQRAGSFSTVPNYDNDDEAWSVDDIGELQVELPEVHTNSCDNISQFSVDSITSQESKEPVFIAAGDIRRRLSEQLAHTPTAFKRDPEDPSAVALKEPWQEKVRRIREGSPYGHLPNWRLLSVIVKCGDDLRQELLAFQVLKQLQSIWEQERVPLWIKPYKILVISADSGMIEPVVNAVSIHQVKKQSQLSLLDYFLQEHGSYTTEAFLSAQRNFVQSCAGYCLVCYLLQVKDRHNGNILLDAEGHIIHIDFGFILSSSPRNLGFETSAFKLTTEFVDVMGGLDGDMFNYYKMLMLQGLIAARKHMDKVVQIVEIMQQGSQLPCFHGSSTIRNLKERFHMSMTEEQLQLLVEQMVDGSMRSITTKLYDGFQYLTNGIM
# [19] = target: Phosphatidylinositol 4-kinase beta (Homo sapiens) (UniProt Q9UBF8); settings: at 1 µM
# [20] = target: Sphingosine kinase 1 (Homo sapiens) (UniProt Q9NYA1); settings: at 0.1 µM;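 also: mean percent inhibition of SPHK1 activity, measured within the GSK PKIS screening panel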
# Chain of Sphingosine kinase 1 (Homo sapiens) (Q9NYA1 whole entry): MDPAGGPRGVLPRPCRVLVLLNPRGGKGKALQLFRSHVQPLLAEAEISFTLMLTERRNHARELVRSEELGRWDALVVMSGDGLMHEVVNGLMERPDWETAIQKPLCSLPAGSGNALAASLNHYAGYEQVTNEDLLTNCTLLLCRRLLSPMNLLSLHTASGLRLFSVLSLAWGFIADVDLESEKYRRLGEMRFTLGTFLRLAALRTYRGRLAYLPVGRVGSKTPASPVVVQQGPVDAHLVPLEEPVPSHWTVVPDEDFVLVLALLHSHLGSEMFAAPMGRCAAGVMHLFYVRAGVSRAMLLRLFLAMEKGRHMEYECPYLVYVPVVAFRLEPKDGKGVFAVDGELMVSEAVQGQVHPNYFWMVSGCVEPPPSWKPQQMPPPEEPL
# Chain of Mitogen-activated protein kinase 3 (Homo sapiens) (P27361 whole entry): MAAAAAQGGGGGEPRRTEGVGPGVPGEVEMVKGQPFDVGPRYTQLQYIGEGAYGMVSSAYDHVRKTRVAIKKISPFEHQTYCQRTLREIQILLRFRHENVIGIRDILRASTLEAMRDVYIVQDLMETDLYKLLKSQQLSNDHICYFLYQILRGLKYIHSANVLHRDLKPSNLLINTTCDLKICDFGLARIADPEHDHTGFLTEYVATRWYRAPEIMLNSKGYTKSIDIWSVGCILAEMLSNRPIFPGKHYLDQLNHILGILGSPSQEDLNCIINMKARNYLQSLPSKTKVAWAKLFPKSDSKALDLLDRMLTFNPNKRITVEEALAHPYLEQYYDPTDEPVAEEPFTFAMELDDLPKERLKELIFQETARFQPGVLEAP
# Chain of SRSF protein kinase 3 (Homo sapiens) (Q9UPE1 whole entry): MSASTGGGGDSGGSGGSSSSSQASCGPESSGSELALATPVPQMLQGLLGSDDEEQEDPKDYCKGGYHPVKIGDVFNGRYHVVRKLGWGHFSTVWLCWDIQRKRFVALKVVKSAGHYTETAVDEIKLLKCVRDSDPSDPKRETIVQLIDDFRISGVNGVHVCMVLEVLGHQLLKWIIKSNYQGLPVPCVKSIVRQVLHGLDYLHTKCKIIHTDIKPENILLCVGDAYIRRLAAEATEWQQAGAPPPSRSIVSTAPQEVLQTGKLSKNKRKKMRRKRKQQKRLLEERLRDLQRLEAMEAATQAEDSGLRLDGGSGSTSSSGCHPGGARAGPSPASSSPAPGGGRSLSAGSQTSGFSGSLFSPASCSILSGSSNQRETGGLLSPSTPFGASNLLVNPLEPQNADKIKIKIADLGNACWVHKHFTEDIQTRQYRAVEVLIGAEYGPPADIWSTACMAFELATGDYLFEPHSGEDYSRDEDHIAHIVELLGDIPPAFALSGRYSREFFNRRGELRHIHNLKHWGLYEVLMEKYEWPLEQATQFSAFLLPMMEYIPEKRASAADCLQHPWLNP
SMILES,inhibition [1] [%],inhibition [2] [%],inhibition [3] [%],inhibition [4] [%],inhibition [5] [%],inhibition [6] [%],inhibition [7] [%],inhibition [8] [%],inhibition [9] [%],inhibition [10] [%],inhibition [11] [%],inhibition [12] [%],inhibition [13] [%],inhibition [14] [%],inhibition [15] [%],inhibition [16] [%],inhibition [17] [%],inhibition [18] [%],inhibition [19] [%],inhibition [20] [%]
CCN1CCC(CC(=O)Nc2n[nH]c3nc(-c4cccs4)c(Br)cc23)CC1,0.02,-0.78,2.42,-3.19,0.26,-1.99,3.07,-0.36,-1.98,-1.67,-2.22,1.28,1.67,-1.25,-0.57,0.69,2.28,4.28,-0.5,-0.97
[O-][S+]1CCN(Cc2ccc(-c3ccc4ncnc(Nc5ccc(OCc6ccccc6)c(F)c5)c4c3)o2)CC1,-0.07,-1.09,-1.23,1.59,8.77,3.66,6.24,-1.08,3.34,0.27,2.56,-2.36,-4.42,1.82,3.14,2.61,5.44,-0.3,-1.35,-0.6
CCn1c(-c2nonc2N)nc2c(C#CC(C)(C)O)nc(OC[C@@H](N)c3ccccc3)cc21,1.84,0.05,3.01,1.93,1.14,-1.91,1.34,-0.23,-0.87,-1.46,-0.24,0.57,-0.56,-3.76,-3.41,-2.59,-3.08,0.16,2.95,0.21
CCn1c(-c2nonc2N)nc2cncc(C(=O)N3CC[C@H](N)C3)c21,2.72,-3.11,-1.83,-0.78,10.7,3.38,9.04,2.29,5.01,0.14,3.17,-1.03,-0.35,5.37,4.64,3.17,3.95,-6.46,-9.74,-0.79
O=C1NC(=O)C(c2cccc(Cl)c2)=C1Nc1ccc(O)c(Cl)c1,2.28,-0.01,2.47,1.38,8.66,1.96,4.99,0.26,0.3,-0.58,0.35,-2.71,-4.83,-1.72,5.36,0.8,4.17,-4.92,1.17,1.58
COC(=O)Nc1nc2cc(Oc3cccc(NC(=O)Nc4cc(C(F)(F)F)ccc4F)c3)ccc2[nH]1,0.49,-1.97,-3.98,2.37,5.26,1.03,1.94,-4.01,-0.11,0.33,-0.42,-0.98,-3.74,-3.27,-1.03,0.19,0.17,1.18,0.44,-0.62
Fc1cccc(COc2ccc(Nc3ncnc4sc(-c5cccs5)cc34)cc2Cl)c1,1.8,0.46,0.83,0.93,1.59,-0.98,-0.33,1.26,0.64,0.6,0.86,0.18,-1.11,0.9,4.07,-0.78,2.29,0.44,-0.43,-1.15
COC(=O)Nc1nc2cc(Oc3ccc(NC(=O)Nc4cccc(C(=O)O)c4)cc3)ccc2[nH]1,2.25,1.98,3.99,-1.1,1.12,0.94,-1.18,-0.17,-0.69,0.51,-0.37,-0.09,3.15,-0.54,-3.19,-1.33,-1.97,2.72,-1.03,0.94
CC1=C(C(=O)Nc2ccc3[nH]ncc3c2)C(c2ccc(Cl)c(Cl)c2)CC(=O)N1 (stereo not drawn),14.6,-0.02,1.57,1.46,4.94,0.46,0.24,-0.61,2.05,-0.46,1.19,-1.56,-3.22,-0.33,-0.79,0.18,1.04,0.44,-1.19,0.43
Cc1ccc(C(=O)NC2CCCCC2)cc1-c1ccc(C(=O)NCC2CC2)cc1,0.88,1.95,0.5,5.36,17.4,4.59,14.2,1.77,2.53,-0.98,1.27,-2.04,-2.48,1.35,-0.53,1.89,1.33,3.97,-5.9,-7.61
Cc1nnc(-c2ccc(C)c(-c3ccc(C(=O)Nc4cccc(C#N)c4)cc3)c2)o1,5.78,-2.92,-1.26,–,–,5.2,22.9,3.5,1.58,-0.3,1.19,-1.96,-1.67,2.12,1.71,1.98,1.12,-1.86,0.49,-2.17
COc1cc2ncn(-c3cc(OCc4ccccc4Cl)c(C(N)=O)s3)c2cc1OC,1.75,-0.61,-1.33,2.7,18.4,1.39,4.07,0.95,0.78,1.88,0.85,-1.26,-1.23,0.86,19.6,0.19,18.4,-5.9,1.54,2.8
Nc1nc(-c2ccccn2)c(-c2ccc3ncccc3n2)s1,1.04,0.57,0.83,-0.64,6.59,1.28,3.29,2.8,5.95,-0.21,1.76,-1.15,-0.55,4.05,5.74,2.87,3.05,4.8,0.96,-1.16
